Source: PubChem BioAssay (National Center for Advancing Translational Sciences (NCATS))
Rango dissoc inh: inhibitors of RanGTP-induced Rango-importin beta complex dissociation | O95149+P62826 | Biochemical FRET Rango-importin beta, RanGTP-induced dissociation | Potency, µM (series often up to 46.1 µM) | 340,000 tested, 0.071% active | AID 540253; calls by dose curve; note: nearly all actives have a fitted effect of over 45% in size
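Two FRET readings bracket the reaction: one 5 min after compound meets Rango–importin beta, another 45 min after RanGTP-RCC1 (0.6 uM Ran, 0.2 uM RCC1, 2 mM GTP) is added. Only the second defines inhibition.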
ELG1 repair inh: inhibitors of ELG1-dependent DNA repair in HEK293T cells; HEK293T ELG1-luciferase reporter, luminescence, 16 h; DNA damage induced by 5-fluorouridine; Potency, µM (top dose mostly 46.1 µM), hits mostly inhibitors; 330,000 tested, 2.3% active; AID 504467; note: nearly all actives have a fitted effect of over 55% in size
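Cells (2,000 per well) received 5-fluorouridine plus test compound or DMSO and were incubated 16 hr at 37 °C, 5% CO2. Luciferase activity was read by luminescence 30 min after ONE-Glo addition; signal suppression marked inhibition of damage-induced ELG1 function.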
Tb PFK inh: blocks T. brucei phosphofructokinase; O15648; T. brucei PFK, ADP-Glo luminescence; Potency, µM (titrated, usually from 57.5 µM), actives largely listed as inhibitors; 330,000 tested, 0.17% active; note: nearly all actives have a fitted effect of over 60% in size
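Compounds were pin-transferred as a titration series up to 57 uM into substrate buffer (0.5 mM F6P, 0.1 mM ATP, pH 8.0), then 1.25 nM PFK was added and reactions ran 45 min before ADP-Glo detection.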
Rango complex inh: inhibitors of Rango-importin beta complex formation. Potency, µM (doses to about 92.2 µM). 340,000 tested, 0.031% active. Rango CFP/YFP FRET sensor + importin beta, 45 min. Q14974; calls by dose curve; note: nearly all actives have a fitted effect of over 15% in size
Target sequence (Q14974 whole entry, looked up): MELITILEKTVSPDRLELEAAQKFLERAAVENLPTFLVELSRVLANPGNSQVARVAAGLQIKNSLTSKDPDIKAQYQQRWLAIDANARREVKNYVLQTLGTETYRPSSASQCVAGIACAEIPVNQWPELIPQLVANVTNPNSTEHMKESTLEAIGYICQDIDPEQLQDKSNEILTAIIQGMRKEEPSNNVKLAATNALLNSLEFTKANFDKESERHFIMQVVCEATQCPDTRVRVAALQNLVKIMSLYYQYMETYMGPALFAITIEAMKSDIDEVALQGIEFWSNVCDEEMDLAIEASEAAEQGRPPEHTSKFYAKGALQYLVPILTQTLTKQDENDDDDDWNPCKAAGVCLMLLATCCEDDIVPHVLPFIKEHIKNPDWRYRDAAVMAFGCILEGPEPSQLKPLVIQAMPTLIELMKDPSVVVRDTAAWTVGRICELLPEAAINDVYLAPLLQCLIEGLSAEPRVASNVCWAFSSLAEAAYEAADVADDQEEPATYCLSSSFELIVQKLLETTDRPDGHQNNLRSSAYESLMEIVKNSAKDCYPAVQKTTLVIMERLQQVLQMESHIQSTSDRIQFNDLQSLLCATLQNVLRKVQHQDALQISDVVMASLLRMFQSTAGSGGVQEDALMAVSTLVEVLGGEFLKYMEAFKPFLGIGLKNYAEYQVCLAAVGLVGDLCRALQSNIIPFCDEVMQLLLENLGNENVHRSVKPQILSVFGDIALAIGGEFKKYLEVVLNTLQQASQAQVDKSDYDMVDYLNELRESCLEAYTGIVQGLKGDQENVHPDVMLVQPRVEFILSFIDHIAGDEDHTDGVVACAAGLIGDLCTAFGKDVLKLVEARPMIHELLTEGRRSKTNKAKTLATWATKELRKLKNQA
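Inhibition scored from the CFP 486 nm/YFP 530 nm FRET ratio 45 min after adding 0.125 microM importin beta to 50 nM Rango biosensor preincubated 5 min with compound (room temperature, PBS with DTT, Tween-20, BSA). No-importin wells as positive control.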
PKM2 activator: increases activity of human pyruvate kinase M2. P14618. purified PKM2, Kinase-Glo ATP luminescence, activation; response scale: 0% is enzyme alone, no compound. Potency, µM (titrated, usually from 57.5 µM), hits mostly activators. 260,000 tested, 0.34% active. AID 1631; note: nearly all actives have a fitted effect of over 55% in size
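Purified hPK-M2 (>95%) run at intermediate activity with 0.1 mM ADP and 0.5 mM PEP in 50 mM imidazole pH 7.2, KCl, MgCl2; 1 h room temperature. ATP formed read by Kinase-Glo luminescence; normalized to uninhibited and no-enzyme controls.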
Tb PGK inh: inhibitors of T. brucei phosphoglycerate kinase | PGK/GAPDH coupled, Kinase-Glo luminescence, 60 min | Potency, µM (series often up to 57.5 µM), most hits filed as inhibitors | P07378 | 380,000 tested, 0.043% active | AID 602233; note: nearly all actives have a fitted effect of over 60% in size
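Luminescent ATP detection (Kinase-Glo Plus) follows a 60-minute room-temperature incubation, with wells lacking PGK as controls. Buffer: 100 mM TEA (pH 7.6), 5 mM MgCl2, 0.01% Tween-20. Coupling enzyme GAPDH (100 nM final) supplies unstable 1,3-BPG in-well.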
Hits are given with their value; i = inactive; ? = inconclusive; nt = no result shown; [ ] = dose if it differs, or a comment. Sampled rows, rich in hits. Any-hit rate of the full collection: about 2.4%. Unless noted, calls come from the whole dose curve; as a rule, active = well fitted curve in the direction sought with a large enough effect; inconclusive = small, poorly fitted or top-dose-only effect, or another doubt; inactive = no such curve, though single readings can be large; an effect the other way counts as inactive or inconclusive.

SMILES	Rango dissoc inh	ELG1 repair inh	Tb PFK inh	Rango complex inh	PKM2 activator	Tb PGK inh
Cc1ccc(S(=O)(=O)/N=C(/Nc2ccc([N+](=O)[O-])cc2[N+](=O)[O-])c2ccccc2)cc1	i	23µM	i	i	nt	i
COc1ccc(Cl)cc1C(=O)Nn1c(-c2cccs2)nc2ccccc2c1=O	i	6.51µM	i	i	i	i
COc1ccc(-c2oc3ncnc(NCCN4CCOCC4)c3c2-c2ccc(OC)cc2)cc1	i	?	i	i	?	i
Cc1ccc(-n2c(O)c(C=Nc3cc(C)on3)c3ccccc3c2=O)c(C)c1	9.2µM	?	i	?	i	i
CCOC(=O)c1sc2nc(C)nc(NCc3ccccc3OC)c2c1C	i	?	i	i	nt	i
Cc1ccc(-c2ccc(/C=C3\C(=O)ON=C3c3ccccc3)o2)c([N+](=O)[O-])c1	i	?	i	i	28.2µM	i
Cc1c(/C=N/NC(=O)c2ccccc2O)c2ccccn2c1C(=O)c1ccc(F)cc1	?	23.1µM	i	?	i	i
CCOC(=O)C(C)(C)N(Cc1ccc(Cl)cc1)S(=O)(=O)c1ccc(Cl)c([N+](=O)[O-])c1	nt	18.4µM	i	nt	i	nt
C[C@@H]1CN([C@H](C)CO)S(=O)(=O)c2ccc(C#CC3CCCC3)cc2O[C@H]1CN(C)C(=O)Cc1ccccc1	nt	nt	nt	nt	nt	i
Cc1cc(Cl)c(S(N)(=O)=O)cc1OCC(=O)NC1CCCCC1	i	i	i	i	i	i
Cc1ccc(S(=O)(=O)N2CCCN(S(=O)(=O)c3ccc4c(c3)OCCO4)CC2)cc1	i	?	i	i	0.35µM	i
Cc1c(Cl)cccc1NC(=O)NCCOCCn1c(=O)oc2ccccc21	nt	nt	nt	nt	nt	i
CNC(=O)NC(=O)C(C)OC(=O)c1c2c(nc3ccccc13)/C(=C/c1cccs1)CC2 (stereo not drawn)	?	9.2µM	i	?	i	i
CCN(CC(=O)Nc1cc(Cl)ccc1C)C(=O)COc1cccc2c1OC(C)(C)C2	i	i	i	i	i	i
CCOc1cc(C(=S)N2CCOCC2)cc(Br)c1OS(=O)(=O)c1ccccc1	i	i	i	i	i	i
CCOc1cc(C(=O)OCC(=O)c2c[nH]c3ccccc23)ccc1OCC(=O)N1CCOCC1	i	?	i[0.46 µM]	i	i	i
CCN(C[C@H]1N[C@@](CC)(C(=O)OC)[C@H]2C(=O)N(Cc3ccccc3)C(=O)[C@@H]12)C(=O)c1ccc(C)cc1	i	8.2µM	i	i	nt	i
Cc1cc(C)c2cc(C(O)c3nnnn3Cc3ccccc3)c(=O)[nH]c2c1 (stereo not drawn)	i	i	i	i	13µM	nt
N=c1c(C(=O)NC2CCCCC2)cc2c(=O)n3ccccc3nc2n1Cc1ccco1	?	i	i	?	nt	i
c1ccc2c(OCCCN3CCCCCC3)cccc2c1	i	i	i	i	i	i
O=C(Nc1ccccc1Cl)N1CCN(c2ccc3nnc(-c4ccccc4)n3n2)CC1	i	13µM	i	i	i	i
O=C(Nc1cccc(S(=O)(=O)N2CCCCC2)c1)c1ccc2c(=O)n3c(nc2c1)CCCCC3	i	4.1µM	i	i	i	i
COc1cc(NC(=S)NC(=O)c2ccccc2C)ccc1NC(=O)c1cccs1	i	13µM	i	i	i	i
Cc1onc(-c2c(Cl)cccc2Cl)c1C(=O)OCC(=O)c1ccccc1	i	i	i	i	i	i
Cc1ccc(Cn2cc(CCC(=O)NCC(C)c3ccccc3)c3ccccc32)cc1 (stereo not drawn)	nt	nt	nt	nt	nt	i
SMILES	Rango dissoc inh	ELG1 repair inh	Tb PFK inh	Rango complex inh	PKM2 activator	Tb PGK inh
CN(C(=O)CSc1nnc(-c2ccco2)n1Cc1ccccc1)C1CCS(=O)(=O)C1 (stereo not drawn)	i	i	i	i	nt	i
COc1ccc(CCC(=O)N2CCN(c3cccc(C)c3C)CC2)cc1	i	i	i	i	i	i
O=C(NCc1ccco1)/C(=C\C=C\c1ccccc1)NC(=O)c1ccccc1Br	i	23µM	i	i	i	i
CCn1c(=O)cc(OCC(=O)N(C)c2ccc(OC)cc2)c2ccccc21	nt	nt	nt	nt	nt	i
COc1ccc(-c2csc3ncnc(N4CCN(Cc5ccccc5)CC4)c23)cc1	i	?	i	i	i	i
C/C(=N\Nc1ccc([N+](=O)[O-])cc1[N+](=O)[O-])c1ccc(-n2nncc2C(C)(C)C)cc1	i	10µM	i	i	i	i
CCSc1ccc([C@@H]2[C@@H]3C(=O)N(CC)C(=O)[C@@H]3[C@]3(C(=O)OC)CCCN23)cc1	i	i	i	i	nt	i
CCN(CC)C(=O)CSc1nc2cc3c(cc2c(=O)n1CCCCCC(=O)NCCc1ccc(OC)c(OC)c1)OCO3	nt	nt	nt	nt	nt	i
Cc1c(/C=N/NC(N)=O)c2ccccn2c1C(=O)c1ccncc1	i	?	i	i	i	i
CSc1nc(=S)n(-c2ccc([N+](=O)[O-])cc2)c(C)c1C(C)=O	i	i	i	i	i	i
Cn1ccs/c1=N\S(=O)(=O)c1ccc(Br)cc1	i	i	i	i	15.8µM	i
CC1=C(C(=O)Nc2ccccc2)C(c2ccccc2)n2nc(-c3ccco3)nc2N1 (stereo not drawn)	nt	nt	nt	nt	nt	i
C/C=C\C=C/C(=O)Nc1cccc(C2=NOC3(C2)C[C@H](C(N)=O)N(C(=O)CC)C3)c1 (stereo partly drawn)	i	i	i	i	13µM	i
CCCn1nc(C(=O)N2CCc3ccccc32)c2ccccc2c1=O	i	?	i	i	nt	i
COc1ccccc1NS(=O)(=O)c1ccc(-c2cnc(C3CC3)o2)cc1	i	?	i	i	nt	i
CC(=O)Oc1ccc(C(=O)Nc2cccc(C(=O)NC(C)(C)C)c2)cc1	i	i	i	i	i	i
CCn1c(=O)c(=O)n(CC)c2cc(S(=O)(=O)Nc3ccc(C)cc3)ccc21	i	i	i	i	10µM	i
COc1cccc(-c2nc(NC(C)C)c3ccccc3n2)c1O	i	5.2µM	i	i	i	i
CCNC(=S)/N=C(/Nc1ccc(OC)cc1)Nc1nc(C)cc(C)n1	i	i	i	i	i	i
CN([C@@H](Cc1ccc(OS(=O)(=O)c2cccc3cnccc23)cc1)C(=O)N1CCN(c2ccccc2)CC1)S(=O)(=O)c1cccc2cnccc12	i	9.2µM	i	i	i	i
Nc1nc(N2CCN(C(=O)c3ccco3)CC2)nc2ccc(Br)cc12	i	?	i	i	i	8.9µM
